{
  "source": "PubChem BioAssay (NCI)",
  "note": "Where “and” joins values, the source holds several entries; their conditions need not be identical. Equal values may be shown once. About 83,000 compounds went through this panel and 20% of them were active in at least one assay; those are over-represented in the sample as a whole.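 The test compound was applied at a single concentration to cells in 96-well plates for 48 hours, and percent growth was recorded.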 Unmarked numbers belong to inactive results. Calls of active or inactive are those of the source.",
  "data": [
    {"tested_on": "TK-10 renal", "assay": "NCI-60 one-dose screen, 48 h (100 = growth as untreated, 0 = no growth, -100 = all killed)", "details": "4.75 µM", "method": "(§1) Growth inhibition of the TK-10 human tumor cell line is measured as a screen for anti-cancer activity. Cells are grown in 96 well plates and exposed to the test compound for 48 hours. Compounds are tested at a single concentration, which is 10^-5 M for most compounds. The reported endpoint is percent growth (GI% or GIPRCNT), where numbers from 0 - 100% represent growth inhibition, and numbers from -100% - 0 represent cell death. For example, a value of 40 represents 60% growth inhibition. A value of 0 means no net growth occurred over the course of the experiment. A value of -40 indicates 40% of cells at the beginning of the experiment died by the end of the experiment. A value of -100 means all cells are dead at the end of the experiment.\n(§2) NCI-60 Human Tumor Cell Lines Screen was performed using the standard one-dose NCI protocol, which is described in more detail at https://dtp.cancer.gov/discovery_development/nci-60/default.htm.\n(§3) Compounds with GIPRCNT values below 10 were considered active. Activity score was based on GIPRCNT using the following formula: […]\n(§4) Score is 0 for GIPRCNT values of 100 or above, 50 for GIPRCNT values of 0, and 100 for GIPRCNT values of -100.", "values": [
      {"smiles": "CC(=O)OCC1OC([S-])C(OC(C)=O)C(OC(C)=O)C1OC(C)=O.[Au+].c1ccc(CN2[CH-]N(Cc3ccccc3)C(c3ccccc3)=C2c2ccccc2)cc1", "growth": "5.22% (active)"}
    ]},
    {"tested_on": "TK-10 renal", "assay": "NCI-60 one-dose screen, 48 h (100 = growth as untreated, 0 = no growth, -100 = all killed)", "details": "10 µM", "method": "as §1, §2, §3, §4", "values": [
      {"smiles": "CC(=O)OCC1OC([S-])C(OC(C)=O)C(OC(C)=O)C1OC(C)=O.[Au+].c1ccc(CN2[CH-]N(Cc3ccccc3)C(c3ccccc3)=C2c2ccccc2)cc1", "growth": "-41.6% (active)"}
    ]},
    {"tested_on": "TK-10 renal", "assay": "NCI-60 one-dose screen, 48 h (100 = growth as untreated, 0 = no growth, -100 = all killed)", "details": "10 µM unless noted", "method": "as §1, §2, §3, §4", "values": [
      {"smiles": "CCOC(=O)c1ccccc1C(=O)OCC", "growth": "98.2%"},
      {"smiles": "C[C@]12CC[C@H]3[C@@H](C[C@@H]4SC(Nc5cccc(F)c5)=N[C@@]45CC(=O)CC[C@]35C)[C@@H]1CCC2=O", "growth": "20.3%"},
      {"smiles": "O=[N+]([O-])c1cc(Br)c(O)c(Br)c1", "growth": "100%"},
      {"smiles": "CCCCS(=O)(=O)Cl", "growth": "103%"},
      {"smiles": "CC(C)CCC1C(=O)NC(=O)NC1=O", "growth": "84.5%"},
      {"smiles": "Cc1cc(N)ccc1N", "growth": "126%"},
      {"smiles": "O=[N+]([O-])c1ccc2scc3c4ccccc4nc-3c2c1", "growth": "-53.7% (active)"},
      {"smiles": "CCN1C(=O)NC(=O)C(C)(N2C(=O)c3c(F)c(F)c(F)c(F)c3C2=O)C1=O", "note": "(stereo not given)", "growth": "34.5%"},
      {"smiles": "O=C(O)c1cc([N+](=O)[O-])cc([N+](=O)[O-])c1", "growth": "96.9%"},
      {"smiles": "[N-]=[N+]=CC(=O)CCC(=O)C=[N+]=[N-]", "growth": "114%"},
      {"smiles": "C[N+]12CCC34C5=CC(=O)C(=O)C=C5[N+]5(C)C(=O)CC6OCC=C(C1)C(CC32)C6C45", "note": "(stereo not given)", "growth": "116%"},
      {"smiles": "COc1ccc2c(c1)C1(C)CCN(C)CC(C1)C2O", "note": "(stereo not given)", "growth": "95%"},
      {"smiles": "COc1ccn(C)c(=O)c1C#N", "growth": "78.5%"},
      {"smiles": "O=NN1CCCCC1", "growth": "110%"},
      {"smiles": "CN(C)c1ccc(C=C2C(=O)NC(=O)NC2=O)cc1", "growth": "109%"},
      {"smiles": "COC(=O)C12C3C4C1C1C2C3C41NC(=O)c1csc([C@@H](C[C@H](C(C)C)N(C)C(=O)[C@@H](NC(=O)[C@H]2CCCCN2C)C2CC2)OC(C)=O)n1", "note": "(stereo not given in full)", "growth": "41.2%"},
      {"smiles": "COc1cc(C2C3=C(CCCC3=O)N(CCO)c3cc4c(cc32)CCC4)cc(OC)c1OC", "note": "(stereo not given)", "growth": "82.1%"},
      {"smiles": "CN1CCC2(CC1)C(C#N)C(=O)NC(=O)C2C#N", "note": "(stereo not given)", "growth": "125%"},
      {"smiles": "N#CC(C#N)=Cc1cccc(F)c1", "growth": "104%"},
      {"smiles": "COC(=O)CCP(CCC(=O)OC)c1ccccc1", "growth": "109%"},
      {"smiles": "CCC1(NC(=O)c2cc(F)c(F)c(F)c2F)C(=O)NC(=O)N(C(C)C)C1=O", "note": "(stereo not given)", "growth": "123%"},
      {"smiles": "CCCn1cc2c3c(cccc31)[C@H]1C[C@@H](C)CN(C)[C@@H]1C2", "growth": "96.8%"},
      {"smiles": "CC1OC(=O)C(C(C)C)NC(=O)C(C(C)C)OC(=O)C(C(C)C)NC(=O)C(C)OC(=O)C(C(C)C)NC(=O)C(C(C)C)OC(=O)C(C(C)C)NC(=O)C(C)OC(=O)C(C(C)C)NC(=O)C(C(C)C)OC(=O)C(C(C)C)NC1=O", "note": "(stereo not given)", "growth": "24.6%"},
      {"smiles": "CCCCCCCCCCCCCCCC[N+](C)(C)C", "growth": "-72.8% (active) and -39.9% (active)"},
      {"smiles": "CC(=O)Nc1nc2c(s1)C1=CC[C@H]3[C@@H]4CC[C@H](OC(C)=O)[C@@]4(C)CC[C@@H]3[C@@]1(C)CC2", "growth": "96.2%"},
      {"smiles": "ClC1OC(Cl)(Cl)C(Cl)(Cl)OC1(Cl)Cl", "note": "(stereo not given)", "growth": "107%"},
      {"smiles": "COc1ccc(N(CC(=O)NCCC[Te]c2ccccc2)C(=O)c2ccccc2)cc1", "growth": "97.7%"},
      {"smiles": "C[C@]12CCC3[C@@H](C[C@@H]4SC(Nc5ccccc5)=N[C@@]45CC(=O)CC[C@]35C)[C@@H]1CCC2=O", "note": "(stereo not given in full)", "growth": "-4.55% (active)"},
      {"smiles": "C/C=C(/C)C(=O)O[C@H]1CC[C@@]2(C)[C@@H]3CC[C@H]4[C@]5(O)C[C@H](O)[C@@]6(O)[C@@H](CN7C[C@@H](C)CC[C@H]7[C@@]6(C)O)[C@]5(O)C[C@@]42O[C@@]13O", "growth": "125%"},
      {"smiles": "CC1(C)C=Cc2c(ccc3c2[N+]([O-])=C2C3=C[C@@]34NC(=O)[C@]5(CCCN5C3=O)C[C@@H]4C2(C)C)O1", "growth": "83.1%"},
      {"smiles": "OCCN=Cc1c[nH]c2ccccc12", "growth": "122%"},
      {"smiles": "CSc1cc(/C=C(\\C)[C@@H]2C[C@@H]3O[C@]3(C)CCC[C@H](C)[C@H](O)[C@@H](C)C(=O)C(C)(C)[C@@H](O)CC(=O)O2)n(CCNC(=O)OC(C)(C)C)n1", "growth": "76.8%"},
      {"smiles": "CC[C@H](C)[C@H](NC(=O)c1cnccn1)C(=O)N(C)[C@H](C[C@@H](OC(C)=O)c1nc(C(=O)N[C@@H](Cc2ccccc2)C[C@H](C)C(=O)OC)cs1)C(C)C", "growth": "48.2%"},
      {"smiles": "CN1CCc2cc3c(cc2C1O)OCO3", "note": "(stereo not given)", "growth": "112% and 111%"},
      {"smiles": "O=[N+]([O-])c1ccc(P(=O)(O)O)cc1", "growth": "101%"},
      {"smiles": "CC/C(=C(\\c1ccc(OCCN2CCOCC2)cc1)c1ccc(OC(=O)Cc2ccccc2)cc1)c1ccc(Cl)cc1", "growth": "93%"},
      {"smiles": "CCCC[C@@H]1CCN2C[C@@H](O)[C@@H](O)[C@@H]2[C@H]1O", "growth": "113% [100 µM] and 98.7% [100 µM]"},
      {"smiles": "CO[C@@H]([CH2][Hg][O]C(=O)c1ccccc1)[C@@H]([CH2][Hg][O]C(=O)c1ccccc1)OC", "growth": "128%"}
    ]}
  ]
}
